Results as given in PubChem BioAssay (Tox21).
“And” between values parts separate entries of the source, which are not always exact repeats. Equal values may be shown once. Results filed as inconclusive are left out. The source made the active and inactive calls. Unless noted, calls follow the shape of the full dose curve.

Columns and labels:
[1] = Nuclear factor erythroid 2-related factor 2/antioxidant responsive element (Nrf2/ARE) small molecule agonists: qHTS cell viability counter screen in human keratinocytes (AID 1919968; active = well fitted curve in the direction sought with a large enough effect in the repeat runs; an effect the other way counts as inactive or inconclusive; also: nearly all actives have a fitted effect of over 55% in size)
How it was run: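 After a 5 h attachment period, ARE-reporter keratinocytes were dosed with compounds in DMSO and then cultured 23 h at 37 C. Cell viability came from CellTiter-Fluor signal read after a further 1 h.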

[2] = Nuclear factor erythroid 2-related factor 2/antioxidant responsive element (Nrf2/ARE) small molecule agonists: luciferase reporter gene qHTS assay in human keratinocytes (AID 1919969); also: nearly all actives have a fitted effect of over 35% in size; also: potency is read from the fitted curve at half-maximal effect
[3] = biological target: Gonadotropin-releasing hormone receptor (Homo sapiens) (UniProt P30968); assay: Human gonadotropin-releasing hormone receptor (GnRHR) small molecule agonists, calcium flux assay in GnRHR-HEK293 cells (AID 1920063); also: nearly all actives have a fitted effect of over 35% in size
Chain of Gonadotropin-releasing hormone receptor (Homo sapiens) (P30968 whole entry, looked up): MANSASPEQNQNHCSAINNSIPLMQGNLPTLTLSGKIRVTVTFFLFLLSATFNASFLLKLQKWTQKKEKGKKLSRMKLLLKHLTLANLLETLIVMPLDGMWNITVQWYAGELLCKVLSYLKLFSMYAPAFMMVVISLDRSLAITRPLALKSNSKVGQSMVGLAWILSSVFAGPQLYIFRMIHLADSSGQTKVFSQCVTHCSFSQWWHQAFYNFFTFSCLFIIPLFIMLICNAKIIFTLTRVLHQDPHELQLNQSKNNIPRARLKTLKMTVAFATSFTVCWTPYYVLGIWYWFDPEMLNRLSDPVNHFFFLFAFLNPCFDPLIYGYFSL
How it was run: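 We seeded human GnRHR-expressing HEK293 cells for 18 hours, loaded them with calcium dye for an hour at 37 C, added test compounds, and recorded fluorescence intensity kinetically for three minutes.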

[4] = biological target: KiSS-1 receptor (Homo sapiens) (UniProt Q969F8); assay: Human kisspeptin (KISS1R) small molecule agonists, calcium flux assay in KISS1R-HEK293 cells (AID 1920064; active = well fitted curve in the direction sought with a large enough effect in the repeat runs; an effect the other way counts as inactive or inconclusive)
Chain of KiSS-1 receptor (Homo sapiens) (Q969F8 whole entry, looked up): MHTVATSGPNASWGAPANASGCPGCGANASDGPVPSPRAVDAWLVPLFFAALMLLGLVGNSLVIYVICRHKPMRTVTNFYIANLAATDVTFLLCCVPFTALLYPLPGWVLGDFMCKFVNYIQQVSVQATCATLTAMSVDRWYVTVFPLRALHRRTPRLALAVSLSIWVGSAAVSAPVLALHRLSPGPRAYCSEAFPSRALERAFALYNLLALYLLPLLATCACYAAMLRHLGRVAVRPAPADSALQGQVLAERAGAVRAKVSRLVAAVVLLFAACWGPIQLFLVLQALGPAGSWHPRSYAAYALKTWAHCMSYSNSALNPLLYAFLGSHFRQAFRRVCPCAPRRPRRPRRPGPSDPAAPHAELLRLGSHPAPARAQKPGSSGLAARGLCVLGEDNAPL
How it was run: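 Kinetic calcium assay, 1 s sampling over 3 min at Ex/Em 480/540, in HEK293 cells engineered with human KISS1R; compounds delivered in DMSO after 1 h dye loading.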

[5] = G protein-coupled receptor (GPCR) small molecule agonists, calcium flux assay: HEK293 wild type cell line counter screen (AID 1920065)
How it was run: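 Calcium-sensitive dye, loaded 1 h at 37 C into cells cultured 18 h, reports compound-evoked calcium release as fluorescence (Ex/Em 480/540), measured over 3 min. Agonist mode; 15-point titrations, triplicate.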

[6] = p53 small molecule agonists, cell-based qHTS assay with human liver microsomes (AID 1963577)
How it was run: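 p53RE-bla cells, 4,000/well, compound added after 5 h, with human liver microsomes 0.5 mg/mL and NADPH 0.5 mg/mL final; 16 h at 37 C, then LiveBLAzer 2 h RT, fluorescence.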

[7] = p53 small molecule agonists, cell-based qHTS assay with rat liver microsomes (AID 1963578)
How it was run: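 p53RE-bla cells, 4,000/well, pre-incubated 5 h, then given compounds plus rat liver microsomes (0.5 mg/mL final) and NADPH (0.5 mg/mL final). Incubation 16 h at 37 C; beta-lactamase reporter read by LiveBLAzer fluorescence after 2 h at room temperature.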

[8] = p53 small molecule agonists, cell-based qHTS assay with human liver microsomes: qHTS cell viability counter screen (AID 1963579); also: nearly all actives have a fitted effect of over 45% in size
How it was run: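 p53RE-bla cells, 4,000/well, dosed 5 hours after plating, with human liver microsomes (0.5 mg/mL final) plus NADPH (0.5 mg/mL final), 16 hours at 37 C. Viability read as CellTiter-Glo luminescence after 30 min at room temperature.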

[9] = p53 small molecule agonists, cell-based qHTS assay with rat liver microsomes: qHTS cell viability counter screen (AID 1963580); also: nearly all actives have a fitted effect of over 45% in size
How it was run: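 Viability is assessed in parallel with the p53 reporter read: HCT-116 p53RE-bla cells receive compounds plus rat microsomes and NADPH (0.5 mg/mL final apiece), incubate 16 h at 37 C, and then CellTiter-Glo luminescence is recorded.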

[10] = p53 small molecule agonists, cell-based qHTS assay (AID 1963582; active = well fitted activation curve with a large enough effect in the signal ratio in the repeat runs, not every such curve was filed as active; the % refers to the signal ratio)
How it was run: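 In this cell-based concentration-response screen, a p53 response element drives beta-lactamase; cells received DMSO-borne compounds after 5 h culture and were incubated a further 16 h before FRET substrate development.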

[11] = biological target: 5-hydroxytryptamine receptor 2A (Homo sapiens) (UniProt P28223); assay: 5-hydroxytryptamine receptor 2A (HTR2A) small molecule antagonists, cell-based qHTS assay (AID 1963586); also: nearly all actives have a fitted effect of over 45% in size
Chain of 5-hydroxytryptamine receptor 2A (Homo sapiens) (P28223 whole entry, looked up): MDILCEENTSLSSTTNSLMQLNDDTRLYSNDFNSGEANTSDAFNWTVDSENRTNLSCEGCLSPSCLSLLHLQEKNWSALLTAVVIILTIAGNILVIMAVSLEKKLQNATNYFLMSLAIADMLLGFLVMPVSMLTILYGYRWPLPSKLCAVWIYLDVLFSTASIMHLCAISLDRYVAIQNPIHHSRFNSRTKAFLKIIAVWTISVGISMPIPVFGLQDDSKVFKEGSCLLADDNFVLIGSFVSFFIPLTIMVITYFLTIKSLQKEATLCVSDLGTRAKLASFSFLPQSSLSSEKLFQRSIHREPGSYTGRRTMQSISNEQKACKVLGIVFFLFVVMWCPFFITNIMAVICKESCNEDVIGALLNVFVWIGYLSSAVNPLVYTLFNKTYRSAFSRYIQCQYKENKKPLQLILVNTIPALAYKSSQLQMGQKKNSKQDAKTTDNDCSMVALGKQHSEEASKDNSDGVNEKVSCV
How it was run: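 Antagonist-mode intracellular calcium assay: DOI (4 nM) added after 5 min compound pre-incubation at room temperature to dye-loaded HTR2A-CHO cells. Fluorescence followed for 3 min, sampled every second.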

[12] = biological target: 5-hydroxytryptamine receptor 2A (Homo sapiens) (UniProt P28223); assay: 5-hydroxytryptamine receptor 2A (HTR2A) small molecule agonists, cell-based qHTS assay (AID 1963587); also: nearly all actives have a fitted effect of over 30% in size
How it was run: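 CHO cells stably expressing human HTR2A, plated 18 h, loaded with calcium dye 1 h at 37 C. Agonist mode: compounds added and intracellular calcium fluorescence recorded kinetically for 2 min at 1 sec intervals.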

[13] = biological target: Muscarinic acetylcholine receptor M1 (Homo sapiens) (UniProt P11229); assay: Cholinergic receptor muscarinic 1 (CHRM1) small molecule antagonists, cell-based qHTS assay (AID 1963588); also: nearly all actives have a fitted effect of over 40% in size
Chain of Muscarinic acetylcholine receptor M1 (Homo sapiens) (P11229 whole entry, looked up): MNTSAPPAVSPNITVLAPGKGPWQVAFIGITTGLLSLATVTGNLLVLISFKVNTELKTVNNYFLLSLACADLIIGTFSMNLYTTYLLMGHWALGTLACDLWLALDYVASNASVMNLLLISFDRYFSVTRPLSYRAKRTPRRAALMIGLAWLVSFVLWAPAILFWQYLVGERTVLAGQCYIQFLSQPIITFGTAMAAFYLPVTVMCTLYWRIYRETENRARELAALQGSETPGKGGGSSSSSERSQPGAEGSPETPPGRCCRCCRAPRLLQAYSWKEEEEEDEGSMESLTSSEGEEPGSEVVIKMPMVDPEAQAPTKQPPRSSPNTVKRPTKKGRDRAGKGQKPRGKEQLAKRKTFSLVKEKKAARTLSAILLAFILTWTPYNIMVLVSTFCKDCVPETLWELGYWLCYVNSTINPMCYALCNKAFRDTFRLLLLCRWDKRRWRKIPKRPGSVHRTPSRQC
How it was run: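 CHRM1-CHO calcium-flux assay, antagonist mode. Cells were seeded 18 h, dye-loaded 1 h at 37 C and given compound for 5 min at RT, then acetylcholine was added at 50nM. FDSS fluorescence was read 3 min; 15 concentrations, three runs.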

[14] = biological target: Muscarinic acetylcholine receptor M1 (Homo sapiens) (UniProt P11229); assay: Cholinergic receptor muscarinic 1 (CHRM1) small molecule agonists, cell-based qHTS assay (AID 1963589); also: nearly all actives have a fitted effect of over 35% in size
How it was run: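 Measures agonist-induced intracellular calcium rise. Stable human CHRM1 CHO line, 1 h dye load at 37 C, compounds from DMSO, kinetic fluorescence read.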

[15] = cAMP Responsive Elements (CRE) small molecule agonists, cell-based qHTS assay (AID 1963590)
How it was run: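 A CRE-responsive beta-lactamase reporter in HEK 293T cells was used. Treatment ran 3 h at 37 C; detection used LiveBLAzer B/G FRET substrate for 2 h at room temperature.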

[16] = cAMP Responsive Elements (CRE) small molecule antagonists, cell-based qHTS assay (AID 1963591; active = well fitted inhibition curve with a large enough effect in the signal ratio in the repeat runs, not every such curve was filed as active; the % refers to the signal ratio)
How it was run: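 HEK293T cells carrying a CRE-driven beta-lactamase reporter receive compound and NKH477 (0.25 uM final) for 3 h. Fluorescence from LiveBLAzer B/G FRET substrate is read after 2 h at room temperature.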

[17] = biological target: Beta-2 adrenergic receptor (Homo sapiens) (UniProt P07550); assay: Adrenergic beta2 receptor (ADRB2) small molecule antagonists, cell-based qHTS assay (AID 1963592); also: series mostly up to about 92 µM; nearly all actives have a fitted effect of over 50% in size
Chain of Beta-2 adrenergic receptor (Homo sapiens) (P07550 whole entry, looked up): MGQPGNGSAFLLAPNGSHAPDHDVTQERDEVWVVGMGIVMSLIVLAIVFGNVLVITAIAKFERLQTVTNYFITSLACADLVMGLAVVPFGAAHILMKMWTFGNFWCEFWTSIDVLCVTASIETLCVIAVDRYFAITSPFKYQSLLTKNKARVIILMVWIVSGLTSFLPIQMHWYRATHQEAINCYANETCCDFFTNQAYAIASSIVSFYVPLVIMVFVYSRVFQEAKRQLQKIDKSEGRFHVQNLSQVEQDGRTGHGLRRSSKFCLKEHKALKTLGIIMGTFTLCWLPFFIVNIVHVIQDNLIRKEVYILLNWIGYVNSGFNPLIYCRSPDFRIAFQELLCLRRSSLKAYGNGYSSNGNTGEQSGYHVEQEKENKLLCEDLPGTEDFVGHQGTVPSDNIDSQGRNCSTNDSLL
How it was run: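 Cells (CHO, stable ADRB2 overexpression) incubated 18-20hr at 37C; compounds added from DMSO; agonist mix (1nM isoproterenol, 100uM IBMX, 25uM Ro-20-1724) added; 0.5hr RT; d2-cAMP and anti-cAMP-cryptate added; 1hr RT; 665/615 nm read.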

[18] = biological target: D(2) dopamine receptor (Homo sapiens) (UniProt P14416); assay: Dopamine D2 receptor (DRD2) small molecule agonists, cell-based qHTS assay (AID 1963594); also: nearly all actives have a fitted effect of over 35% in size
Chain of D(2) dopamine receptor (Homo sapiens) (P14416 whole entry, looked up): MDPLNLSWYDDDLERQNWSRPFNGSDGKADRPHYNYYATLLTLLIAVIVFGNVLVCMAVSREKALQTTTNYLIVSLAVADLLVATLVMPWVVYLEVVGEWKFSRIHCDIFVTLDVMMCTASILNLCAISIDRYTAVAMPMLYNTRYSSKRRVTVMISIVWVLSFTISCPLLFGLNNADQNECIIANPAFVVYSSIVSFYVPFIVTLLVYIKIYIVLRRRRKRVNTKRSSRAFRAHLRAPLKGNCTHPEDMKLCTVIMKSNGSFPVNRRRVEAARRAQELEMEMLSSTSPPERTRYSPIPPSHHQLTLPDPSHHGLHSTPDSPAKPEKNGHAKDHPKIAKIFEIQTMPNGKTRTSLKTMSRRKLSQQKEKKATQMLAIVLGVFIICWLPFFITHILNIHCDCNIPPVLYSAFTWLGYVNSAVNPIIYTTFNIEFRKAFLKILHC
How it was run: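 HEK293 cells stably expressing human DRD2, pre-treated with PDE inhibitor Ro20-1724 (0.1 mM final) and compound 10 min at room temperature, then stimulated with NKH477 (200nM […]) for 30 min. cAMP read by HTRF (665/620 nm).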

[19] = biological target: D(2) dopamine receptor (Homo sapiens) (UniProt P14416); assay: Dopamine D2 receptor (DRD2) small molecule antagonists, cell-based qHTS assay (AID 1963595; active = well fitted inhibition curve with a large enough effect in the signal ratio in the repeat runs, with a control signal flat; the % refers to the signal ratio)
How it was run: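 Stable D2 receptor HEK293 line, 24 h after seeding. Compound preincubated 10 min, then quinpirole (12 nM) with forskolin analogue NKH477 (200 nM), 30 min, room temperature. Detection by time-resolved FRET of cAMP.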

[20] = p53 small molecule agonists, cell-based qHTS assay: qHTS cell viability counter screen (AID 1963581); also: nearly all actives have a fitted effect of over 45% in size
How it was run: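 Following 5 h attachment, HCT-116 p53RE-bla cells took up compound for 16 h at 37 C; the reporter was read with B/G FRET substrate (2 h RT), and viability then via CellTiter-Glo ATP luminescence.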
% is scaled to controls: 0 for no effect and ±100 for the full control effect.

CNC(=O)N(C)c1nnc(C(C)(C)C)s1
inactive: Potency [1] | Potency [2] | Potency [3] | Potency [4] | Potency [5] | Potency [6] | Potency [7] | Potency [8] | Potency [9] | Potency [10] | Potency [11] | Potency [12] | Potency [13] | Potency [14] | Potency [15] | Potency [16] | Potency [17] | Potency [18] | Potency [19]

COc1cc(OC)nc(Sc2cccc(Cl)c2C(=O)O)n1
inactive: Potency [1] | Potency [2] | Potency [3] | Potency [4] | Potency [5] | Potency [6] | Potency [7] | Potency [8] | Potency [9] | Potency [10] | Potency [11] | Potency [12] | Potency [13] | Potency [14] | Potency [15] | Potency [16] | Potency [17] | Potency [18] | Potency [19]

CSc1nc(NC(C)C)nc(NC(C)C)n1
inactive: Potency [1] | Potency [2] | Potency [3] | Potency [4] | Potency [5] | Potency [6] | Potency [7] | Potency [8] | Potency [9] | Potency [10] | Potency [11] | Potency [13] | Potency [15] | Potency [16] | Potency [18] | Potency [19]

CO[C@@H]1[C@H](OC(=O)NC(=O)CCl)CC[C@]2(CO2)[C@H]1[C@@]1(C)O[C@@H]1CC=C(C)C
inactive: activity change, negative = cytotoxicity [1] -2.18% [at 19 µM] | activity change [3] 0.0131% [at 11.8 µM, active compounds read high] | activation [4] 0.453% [at 15.8 µM] | activation [5] 2.6% [at 11.8 µM] | activation [6] -1.53% [at 13.5 µM] | activation [7] 1.99% [at 13.6 µM] | activity change, negative = cytotoxicity [8] 1.12% [at 13.5 µM] | activity change, negative = cytotoxicity [20] 4.01% [at 13.5 µM] | activation [10] -1.88% [at 13.5 µM] | activity, negative = inhibition [11] -0.303% [at 12.7 µM] | activation [12] -4.56% [at 15.9 µM] | activity, negative = inhibition [13] 56% [at 12.6 µM] | activation [14] -0.344% [at 15.8 µM] | activation [15] -1.17% [at 19 µM] | activity change, negative = inhibition [16] -7.46% [at 18.9 µM] | activity change, negative = inhibition [17] -3.1% [at 19 µM] | activation [18] 1.8% [at 19 µM] | activity change, negative = inhibition [19] -0.406% [at 18.9 µM]
active: Potency [2] 16.7 µM

CN(C)c1ccc(C(=O)c2ccc(N(C)C)cc2)cc1
active: Potency [2] 67.9 µM and 54.5 µM
inactive: Potency [1] | Potency [3] | Potency [4] | Potency [5] | Potency [6] | Potency [7] | Potency [8] | Potency [9] | Potency [11] | Potency [12] | Potency [14] | Potency [16] | Potency [17] | Potency [18] | Potency [19]

OCC(O)CCl (stereo unspecified)
inactive: Potency [1] | Potency [2] | Potency [3] | Potency [4] | Potency [5] | Potency [6] | Potency [7] | Potency [8] | Potency [9] | Potency [10] | Potency [11] | Potency [12] | Potency [14] | Potency [15] | Potency [16] | Potency [17] | Potency [18] | Potency [19]

COc1cc(OC)nc(Oc2cccc(Oc3nc(OC)cc(OC)n3)c2C(=O)O)n1
inactive: Potency [1] | Potency [2] | Potency [3] | Potency [4] | Potency [5] | Potency [6] | Potency [7] | Potency [9] | Potency [20] | Potency [10] | Potency [11] | Potency [12] | Potency [13] | Potency [14] | Potency [15] | Potency [16] | Potency [17] | Potency [18] | Potency [19]
